From PubChem
An excerpt weighted towards active compounds, which were near 7.4% of everything screened.
SMN2 splice enh: enhancers of SMN2 splice variant expression | HEK293 SMN2-luciferase splicing reporter, luminescence, 30-36 h | hit rate 2.8% among 210,000 | Potency, µM (highest dose often 46.1 µM), for the others: top-dose activity change, positive = activation, hits mostly activators; further: % of control where 0% means no effect; nearly all actives have a fitted effect of over 55% in size
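HEK293 cells carry an SMN2 […]–luciferase reporter in which exon 7 inclusion puts luciferase in frame. Cells were plated 10-12 h before compound addition, then incubated 30-36 h at 37C. ONE-Glo luminescence was read; sodium butyrate at 4.5 mM final served as control.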
Rab9 prom act: activates the Rab9 promoter | hit rate 2.8% among 320,000 | Potency, µM (top dose mostly 9.22 µM), for the others: at the top dose activation, negative = inhibition, usual class: activators | Huh7 Rab9 promoter-luciferase reporter, luminescence, 24 h; further: % of control where 0% means no effect; nearly all actives have a fitted effect of over 60% in size
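Measured in stably transfected Huh7 cells bearing a Rab9 promoter–luciferase construct: 24 h compound treatment at 37 °C, followed by luminescence detection.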
ELG1 genotox: genotoxicity induction in ELG1-luciferase HEK293T cells. HEK293T ELG1-luciferase reporter, luminescence, 16 h. Potency, µM (highest dose often 46 µM), for the others: at the top dose activity change, positive = activation, most hits filed as activators. hit rate 1.3% among 330,000. AID 504466; further: % of control where 0% means no effect; nearly all actives have a fitted effect of over 60% in size
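16 hr compound incubation (37 °C, 5% CO2) of HEK293T cells carrying luciferase-tagged ELG1; luciferase then measured by ONE-Glo luminescence after 30 min at RT.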
NPC1 prom act: activates the NPC1 promoter | Huh7 NPC1 promoter luciferase reporter, 24 h | Potency, µM (highest dose often 9.22 µM), for inactives: top-dose activation, hits mostly activators | hit rate 2.4% among 320,000; further: % of control where 0% means no effect; nearly all actives have a fitted effect of over 60% in size
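NPC1 promoter–luciferase Huh7 cells; 24 h compound; luminescence.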
FLuc counter: firefly luciferase modulation, counter-screen for miR-21 project; purified FLuc, Km substrates, luminescence inhibition; Potency, µM (top dose mostly 57.5 µM), for inactives: at the highest dose activity change, negative = inhibition, hits mostly inhibitors; hit rate 6.9% among 360,000;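 further: plate controls were vehicle for no effect and reference inhibitor for full effect; nearly all actives have a fitted effect of over 55% in size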
Target sequence (P08659 whole entry, looked up): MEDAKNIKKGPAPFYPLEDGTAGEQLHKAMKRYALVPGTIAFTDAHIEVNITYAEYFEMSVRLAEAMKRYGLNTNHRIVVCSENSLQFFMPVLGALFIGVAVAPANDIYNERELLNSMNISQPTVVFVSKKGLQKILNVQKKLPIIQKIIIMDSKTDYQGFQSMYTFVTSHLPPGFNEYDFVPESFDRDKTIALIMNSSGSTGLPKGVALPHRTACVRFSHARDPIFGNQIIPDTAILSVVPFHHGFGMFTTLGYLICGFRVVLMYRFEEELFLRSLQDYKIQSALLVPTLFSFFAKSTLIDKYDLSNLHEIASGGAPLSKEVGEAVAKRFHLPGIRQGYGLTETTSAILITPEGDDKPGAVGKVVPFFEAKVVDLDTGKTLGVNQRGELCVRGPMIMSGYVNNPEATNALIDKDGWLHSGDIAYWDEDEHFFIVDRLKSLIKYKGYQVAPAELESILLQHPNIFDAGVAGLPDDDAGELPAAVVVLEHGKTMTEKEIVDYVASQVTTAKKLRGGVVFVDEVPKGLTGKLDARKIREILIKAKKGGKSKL
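Purified P. pyralis luciferase (10nM final) with 10uM D-luciferin and 10uM ATP (Km levels) in 50mM Tris acetate pH 7.5, 10mM Mg acetate, 0.01% Tween-20, 0.05% BSA; qHTS 6-point titration, ~60 µM downward; luminescence read.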
Numbers without * were called inactive; ? = inconclusive; . = no result shown; [ ] = dose if it differs, or a comment. The call rests on the fitted dose curve; in most records, active means well fitted curve in the direction sought with a large enough effect; inconclusive means small, poorly fitted or top-dose-only effect, or another doubt; inactive means no such curve, though single readings can be large; an effect the other way counts as inactive or inconclusive. Potency means the concentration at half of the fitted maximal effect.

SMILES	SMN2 splice enh	Rab9 prom act	ELG1 genotox	NPC1 prom act	FLuc counter
O=C(Nc1cccnc1)c1cc2c(ccc3ccccc32)o1	11µM*	.	.	.	0.95µM*
CC(C)(C)c1ccc(-c2nc(C#N)c(N3CCC(C(N)=O)CC3)o2)cc1	.	0%	1%	-1%	21µM*
C=C1C(C2(C)C=CC(=O)C(C)(C)C2CC(=O)OC)CC[C@@]2(C)C(c3ccoc3)OC(=O)C3OC132 (stereo not given in full)	-5%	.	.	.	.
COc1ccc(-c2cc(C(=O)NC(Cc3cc4ccccc4[nH]3)C(=O)O)c(C)o2)cc1OC (stereo not given)	.	?	16%	22%	?
CCc1ccc(NC(=O)C(=O)c2cn(CC(=O)N3CCCCC3)c3ccccc23)cc1	3%	-2%	-2%	0%	9.5µM*
CCCCc1nn2c(=O)cc(COC(=O)c3ccccc3NC(=O)c3cccc(C)c3)nc2s1	.	.	.	.	-5%
CCCCOc1ccc(C(=O)Nc2ccc3c(c2)OCO3)cc1	?	?	?	22%	?
O=C(Nc1ccc(Br)cc1)c1ccc2ncsc2c1	.	0.35µM*	1.6µM*	0.4µM*	5.4µM*
N#Cc1ccccc1NC(=O)CSc1ncn[nH]1	-21%	.	.	.	1%
Cc1ccc(C(=O)COC(=O)C(C)N2C(=O)C3C4C=CC(C4)C3C2=O)cc1C (stereo not given)	.	0%	2%	-3%	13µM*
Cc1ccc(-c2noc(COc3ccccc3C)n2)cc1	19%	23%	?	18%	21µM*
N=c1oc2ccccc2cc1C(=O)NC1CCCCCC1	.	-46%	?	?	4.8µM*
O=C(Nc1cccc(-c2nc3ccccc3o2)c1)c1cccnc1	-35%	-1%	-6%	-1%	?
Clc1ccccc1C1Nc2cccc3cccc(c23)N1	.	11%	-8%	-4%	?
CC(=O)N1CCN(c2ccc(NC(=O)c3cc4ccccc4o3)cc2)CC1	.	3%	-1%	0%	?
O=C(Nc1cccc(-c2csc(Nc3cccc(C(F)(F)F)c3)n2)c1)c1ccccc1	.	-9%	-17%	-4%	?
CCOCCCNC(=O)C(=O)Nc1c2c(nn1-c1ccccc1)CSC2	.	.	.	.	-17%
O=C(Nc1ccc(Cl)cc1Cl)c1cc2ccccc2o1	.	1.6µM*	?	1.4µM*	0.95µM*
COc1ccc(-c2csc(NC(=O)COC(=O)c3ccco3)n2)cc1	13µM*	3.2µM*	?	4µM*	?
CC(/C=N/NC(=O)Cc1cccs1)=C\c1ccccc1	.	3.5µM*	?	?	2.7µM*
CN1CCC[C@H]1CCNC(=O)c1c(-c2ccsc2)sc2ccccc12	.	.	0%	.	.
COc1ccc(-c2csc(-n3ncc(-c4cccs4)c3N)n2)cc1	-6%	6%	1%	-6%	4.3µM*
Cc1ccc(-n2ncc3c(NCc4ccccc4)ncnc32)cc1C	.	.	.	.	21µM*
Cc1cc(NC(=O)c2ccc(C)c(C)c2)no1	.	2.8µM*	?	3.5µM*	24µM*
CCOc1ccc(C(=O)N2CCCCC2CCN2CCOCC2)cc1 (stereo not given)	3%	.	.	.	-5%
SMILES	SMN2 splice enh	Rab9 prom act	ELG1 genotox	NPC1 prom act	FLuc counter
COC(=O)c1ccc(NC(=O)c2ccc(OC(C)=O)c(OC)c2)cc1	?	?	?	?	11µM*
CC(C)=NNc1nc(-c2ccccc2)cs1	-17%	12%	?	16%	19µM*
CCOc1ccc(NC(=O)N2CCC(c3ccc(C)cc3)C2)cc1 (stereo not given)	-6%	-1%	5%	14%	-7%
O=C(O)c1ccc(CSc2nc3ccccc3o2)cc1	-10%	0%	5%	-1%	19µM*
COc1ccc(C(=O)Nc2nc(-c3ccccc3)c(C(C)=O)s2)c(OC)c1	1%	?	?	25%	0.85µM*
CC(=O)n1c(COS(C)(=O)=O)nc2ccccc21	-12%[9.22 µM]	.	.	.	.
